Measured values taken from PubChem BioAssay (NCATS).
Records with an inconclusive call do not appear. A number with no mark means an inactive call. The source made the active and inactive calls. The call rests on the fitted dose curve; in most records, active means well fitted cell-killing curve with a large enough effect; inconclusive means small, poorly fitted or top-dose-only effect, or effect the other way; inactive means no such curve, though single readings can be large or run the other way.

Experiment: Quantitative High-Throughput drug screen in 47 multiple myeloma cell lines against the NCATS MIPE library collection: OCIMY7_PLB cell viability assay (AID 1918987); further: nearly all actives have a fitted effect of over 65% in size
Conditions: OCI-MY7 myeloma viability, CellTiter-Glo ATP, 48 h; series mostly up to 45.8 µM; viability (% of DMSO): at the top concentration
From the text: PI: Beverly A. Mock Ph.D.
Laboratory of Cancer Biology and Genetics,
Center for Cancer Research, National Cancer Institute,
National Institute of Health, Bethesda, Maryland
Drug resistance and disease progression are common in multiple myeloma (MM) patients, underscoring the need for new therapeutic combinations. […] We hypothesized that effective combinations would reduce MYC expression and enhance p16 activity. […] These preclinical data identify potentially useful drug combinations for evaluation in drug-resistant MM and reveal potential mechanisms of combined drug sensitivity.
Described herein is the primary MIPE qHTS used to cherrypick compounds. Validated compounds were then further tested for potential synergistic activiy.
[1] Peat TJ, Gaikwad SM, Dubois W, Gyabaah-Kessie N, Zhang S, Gorjifard S, Phyo Z, Andres M, Hughitt VK, Simpson RM, Miller MA, Girvin AT, Taylor A, Williams D, D'Antonio N, Zhang Y, Rajagopalan A, Flietner E, Wilson K, Zhang X, Shinn P, Klumpp-Thomas C, McKnight C, Itkin Z, Chen L, Kazandijian D, Zhang J, Michalowski AM, Simmons JK, Keats J, Thomas CJ, Mock BA. Drug combinations identified by high-throughput screening promote cell cycle transition and upregulate Smad pathways in myeloma. Cancer Lett. 2023 Aug 1;568:216284. doi: 10.1016/j.canlet.2023.216284. Epub 2023 Jun 24. PMID: 37356470; PMCID: PMC10408729.
SEQUENCE No. (e.g., 1, 2, 3, etc.); […] (e.g., Cells, Incubation, Reagent, etc.); VALUE and DESCRIPTION.
1; Cells; 5 uL; white, solid bottom 1536-well Greiner assay plate.
2; Compounds; 23 nL; Kalypsis pin tool (Wako USA) equipped with a 1536-well pin head to transfer to the assay plates.
3; Incubation; 48 hours; 37C incubation.
4; Reagent;5uL; CellTiter Glo (Promega).
5; Detector; 425V; Luminescence; Viewlux PerkinElmer.
NOTES (numbers refer to Sequence numbers above)
1. The cell-based screening methods employed in this study were like those previously published. Briefly, the corresponding myeloma cell lines were screened in 1,536-well plates with 500 cells, 5-uL per well for inhibition of cell viability (assessed by measuring ATP levels with CellTiterGlo).
2. NCATS MIPE 4.0 library of approved and investigational drugs were added using the Kalypsis pin tool. Wells treated with DMSO only for 100% viability and media only for 0% viability were used as controls.
3. The assay plates were covered and incubated for 48 hours in a 37C, 5% CO2 incubator with controlled humidity.
4. After 48 hours, CellTilter-GloTM luminescent substrate mix (Promega) reagent was added to the assay plate and plates we incubated for 5 min at room temperature.
5. Signal was measured as median relative luminescence units on a ViewLux (PerkinElmer) multiplate reader.
[1] Heske CM, Davis MI, Baumgart JT, Wilson K, Gormally MV, Chen L, Zhang X, Ceribelli M, Duveau DY, Guha R, Ferrer M, Arnaldez FI, Ji J, Tran HL, Zhang Y, Mendoza A, Helman LJ, Thomas CJ. Matrix Screen Identifies Synergistic Combination of PARP Inhibitors and Nicotinamide Phosphoribosyltransferase (NAMPT) Inhibitors in Ewing Sarcoma. Clin Cancer Res. 2017 Dec 1;23(23):7301-7311. doi: 10.1158/1078-0432.CCR-17-1121. Epub 2017 Sep 12. PMID: 28899971; PMCID: PMC6636827.
Potency means the concentration at half of the fitted maximal effect.

SMILES	Potency	viability (% of DMSO) [%]
CN1CCCC(n2nc(Cc3ccc(Cl)cc3)c3ccccc3c2=O)CC1 (stereo not given)	1.18 µM (active)	–
CC1=CC(=O)c2ccccc2C1=O	33.2 µM (active)	–
CCC(=O)O[C@]1(C(=O)SCF)[C@H](C)C[C@H]2[C@@H]3C[C@H](F)C4=CC(=O)C=C[C@]4(C)[C@@]3(F)[C@@H](O)C[C@@]21C	5.26 µM (active)	–
Cc1ccc(S(=O)(=O)N[C@@H](Cc2ccccc2)C(=O)CCl)cc1	3.32 µM (active)	–
COc1cc(NCc2ccc3nc(N)nc(N)c3c2C)cc(OC)c1OC	1.48 µM (active)	–
CC[C@H](C)C(=O)O[C@H]1C[C@@H](C)C=C2C=C[C@H](C)[C@H](CC[C@@H]3C[C@@H](O)CC(=O)O3)[C@H]21	4.69 µM (active)	–
Cc1cc(NS(=O)(=O)c2ccc(N)cc2)no1	16.6 µM (active)	–
CC(C)(C)NC(=O)[C@H]1CC[C@H]2[C@@H]3CC[C@H]4NC(=O)C=C[C@]4(C)[C@H]3CC[C@]12C	0.332 µM (active)	–
Nc1[nH]c(=O)ncc1F	–	228
COc1cc(NS(=O)(=O)c2ccc(N)cc2)nc(OC)n1	–	174
COc1cc2nc(N3CCCN(C)CC3)nc(NC3CCN(Cc4ccccc4)CC3)c2cc1OC	6.62 µM (active)	–
C[C@@H](CN1CC(=O)NC(=O)C1)N1CC(=O)NC(=O)C1	2.35 µM (active)	–
CCCc1cc(C(N)=S)ccn1	–	154
COC(=O)Nc1nc2ccc(C(=O)c3ccccc3)cc2[nH]1	0.418 µM (active)	–
NC(=O)c1cccc(N)c1	4.69 µM (active)	–
O=C(NCC1CN(c2ccc(N3CCOCC3=O)cc2)C(=O)O1)c1ccc(Cl)s1 (stereo not given)	–	178
C1CCC(C(CC2CCCCN2)C2CCCCC2)CC1 (stereo not given)	14.8 µM (active)	–
CCCCc1oc2ccc(NS(C)(=O)=O)cc2c1C(=O)c1ccc(OCCCN(CCCC)CCCC)cc1	18.7 µM (active)	–
COC(=O)Nc1nc2ccc(S(=O)c3ccccc3)cc2[nH]1 (stereo not given)	7.43 µM (active)	–
Nc1nc(=S)c2[nH]cnc2[nH]1	1.32 µM (active)	–

SMILES	Potency	viability (% of DMSO) [%]
CC1=NN(c2ccccc2)C(=O)C1	–	176
CNS(=O)(=O)Cc1ccc2[nH]cc(CCN(C)C)c2c1	–	138
CN(C)CCc1c[nH]c2ccc(C[C@H]3COC(=O)N3)cc12	–	160
N=C(N)c1ccc(OCCCCCOc2ccc(C(=N)N)cc2)cc1	2.35 µM (active)	–
O=C(O)C1CCCN(CCC=C(c2ccccc2)c2ccccc2)C1 (stereo not given)	–	187
N[C@@H](Cc1ccc(O)c(O)c1)C(=O)O	–	181
CO[C@@H]1[C@@H](OC(N)=O)[C@@H](O)[C@H](Oc2ccc3c(O)c(NC(=O)c4ccc(O)c(CC=C(C)C)c4)c(=O)oc3c2C)OC1(C)C	5.9 µM (active)	–
COC(=O)Nc1nc2ccc(Sc3ccccc3)cc2[nH]1	0.209 µM (active)	–
CN(C)c1ccc(C(=C2C=CC(=[N+](C)C)C=C2)c2ccc(N(C)C)cc2)cc1	0.0187 µM (active)	–
Oc1c(Cl)cc(Cl)c2cccnc12	10.5 µM (active)	–
CNCC[C@H](Oc1cccc2ccccc12)c1cccs1	0.59 µM (active)	–
CCc1c2c(nc3ccc(OC(=O)N4CCC(N5CCCCC5)CC4)cc13)-c1cc3c(c(=O)n1C2)COC(=O)[C@]3(O)CC	0.296 µM (active)	–
CNS(=O)(=O)CCc1ccc2[nH]cc(C3CCN(C)CC3)c2c1	0.332 µM (active)	–
Cc1oc(=O)oc1CN1CCN(c2cc3c(cc2F)c(=O)c(C(=O)O)c2n3C(C)S2)CC1 (stereo not given)	–	314
Nc1nc(F)nc2c1ncn2[C@@H]1O[C@H](CO)[C@@H](O)[C@@H]1O	0.118 µM (active)	–
O=S(=O)(O)CCS	–	194
CCCCOc1ccc(CC(=O)NO)cc1	16.6 µM (active)	–
CCCc1nc(C)c2c(=O)[nH]c(-c3cc(S(=O)(=O)N4CCN(CC)CC4)ccc3OCC)nn12	5.9 µM (active)	–
CNC1CCCN(c2c(F)cc3c(=O)c(C(=O)O)cn(C4CC4)c3c2OC)C1 (stereo not given)	1.32 µM (active)	–
COc1ccc(C(=O)CC(=O)c2ccc(C(C)(C)C)cc2)cc1	3.72 µM (active)	–
